{"source": "ChEMBL document CHEMBL3988442", "about": "“University of Dundee, Small-Polar-MMV Screening Library” (2021)", "note": "About 13,000 (27%) of roughly 48,000 compounds showed an effect of 50% or more. The list shows a part of the results."}
{"tested_on": "Wolbachia pipientis", "experiment": "Anti-Wolbachia Cell-Based Screen", "assay_type": "functional", "design": "scale not given: in the data most compounds retested in dose-response had high values", "conditions": "5 µM", "units": {"Percent Effect": "%"}}
{"smiles": "Cc1nn(C)c(Oc2cccnc2)c1NC(=O)C1CCCO1", "note": "(centres undefined)", "Percent Effect": 5.234}
{"smiles": "Cc1noc(-c2cccnc2N(C)Cc2cscn2)n1", "Percent Effect": -2.045}
{"smiles": "N#Cc1cc(NC(=O)C2CC=CC2)ccc1N1CCC(O)CC1", "Percent Effect": -4.254}
{"smiles": "Cn1cnnc1C1CCCN(C(=O)NCCc2ccccc2F)C1", "note": "(centres undefined)", "Percent Effect": -7.484}
{"smiles": "Cc1ccc(C(=O)N2CCc3c(CNc4ncccn4)cncc3C2)o1.Cl", "Percent Effect": 96.21}
{"smiles": "CCCOc1ccc2ccccc2c1CN1CC[C@@]2(O)CCNC[C@H]2C1", "Percent Effect": 3.118}
{"smiles": "Cc1ccc(CN2CCCC3(CCCC(=O)N3)C2)s1.O=C(O)C(F)(F)F", "note": "(centres undefined)", "Percent Effect": -10.23}
{"smiles": "O=C(c1ccco1)N1CC[C@@H](N2CCOCC2)[C@@H]1Cc1ccccc1", "Percent Effect": -19.81}
{"smiles": "CC(NCC1CCN(CCO)CC1)c1cccnc1", "note": "(centres undefined)", "Percent Effect": -1.701}
{"smiles": "COCCNC(C)c1ccc(-c2cccnc2)cc1", "note": "(centres undefined)", "Percent Effect": -4.646}
{"smiles": "CCCS(=O)(=O)CCN1CCN(c2cc(F)ccc2F)CC1", "Percent Effect": -4.475}
{"smiles": "O=C(c1ccco1)N1CCOCC2(C1)CN(c1ccccc1)C(=O)CO2", "note": "(centres undefined)", "Percent Effect": -13.67}
{"smiles": "COc1ccc(C[C@H]2CN(Cc3ccoc3)CC[C@@H]2OC)cc1.O=C(O)C(F)(F)F", "Percent Effect": 76.48}
{"smiles": "COc1ccc(CN2CCO[C@@H]3C[C@@H](C(=O)NC(C)C)C[C@H]32)cc1.O=C(O)C(F)(F)F", "Percent Effect": -0.6614}
{"smiles": "CSC(C)(C)CNC(=O)NC1CCSCC1", "Percent Effect": -7.35}
{"smiles": "Cc1nc(N(C)C)nc(-c2cccc(-c3ccn(CCCF)n3)c2)c1C", "Percent Effect": 99.28}
{"smiles": "CC(C)C(=O)N1CCC2(CC1)NC(=O)[C@H]1CN(Cc3cccnc3)C[C@H]12", "Percent Effect": -21.16}
{"smiles": "CCCN(C(=O)CN1CCN(CC(C)O)CC1)C1=CCCCC1", "note": "(centres undefined)", "Percent Effect": -2.912}
{"smiles": "O=C(Nc1cccc(F)c1)C1CCN(Cc2noc(C3CC3)n2)CC1", "Percent Effect": -5.725}
{"smiles": "NC(=O)C1(CCCc2ccccn2)CCCN(c2ncccn2)C1", "note": "(centres undefined)", "Percent Effect": 87.14}
{"smiles": "O=S(=O)(C1CC1)N1CCc2ncc(Cn3cncn3)n2CC1", "Percent Effect": -7.39}
{"smiles": "Cc1n[nH]c(C)c1CC(=O)N1CC[C@@](C)(O)[C@@H](Cc2ccccc2)C1", "Percent Effect": -1.869}
{"smiles": "COC(=O)c1cccc2nc([C@H]3CCN(CC(C)C)C3)oc12", "Percent Effect": -3.142}
{"smiles": "CCCS(=O)(=O)N1CCC2(CC1)CN(CC1CCOC1)c1ccccc12.O=C(O)C(F)(F)F", "note": "(centres undefined)", "Percent Effect": 105.4}
{"smiles": "Cc1ncsc1CCN(C)C(=O)C(c1cccnc1)N1CCOCC1", "note": "(centres undefined)", "Percent Effect": 2.321}
{"smiles": "CC(C)N(C)Cc1cnc2n1CCN(Cc1ccc(F)cc1)C2.O=C(O)C(F)(F)F.O=C(O)C(F)(F)F", "Percent Effect": 108.1}
{"smiles": "Cc1nnc(N2CCCC3(CN(c4ccccn4)CCO3)C2)o1.O=C(O)C(F)(F)F", "note": "(centres undefined)", "Percent Effect": 102.3}
{"smiles": "Cc1nc[nH]c1-c1nnc(SCC(=O)O)n1-c1ccccc1C(F)(F)F", "Percent Effect": -17.22}
{"smiles": "CC1=NN(c2ccc(C(=O)N3CCCC(n4ccnc4)C3)cc2)CC1", "note": "(centres undefined)", "Percent Effect": -6.024}
{"smiles": "CC(=O)N(Cc1noc(C)n1)C1CCN(Cc2ccc(C#N)cc2)C1", "note": "(centres undefined)", "Percent Effect": 102.5}
{"smiles": "CNC(=O)C(C)(C)NC(=O)c1cc(COc2cccc(C(C)=O)c2)[nH]n1", "Percent Effect": 5.939}
{"smiles": "CNc1cccc(C2CN(C(=O)CNS(C)(=O)=O)CCO2)n1", "note": "(centres undefined)", "Percent Effect": 125.9}
{"smiles": "O=C(NCCNCC1CNc2ccnn2C1)c1ccc(F)cc1", "note": "(centres undefined)", "Percent Effect": -19.45}
{"smiles": "CN(C(=O)c1cccc(NCC(=O)O)c1)C(C1CC1)C1CC1", "Percent Effect": 109.4}
{"smiles": "Cn1nc(C2CCCN2)c2c(C(=O)NC3CC3)cc(C3CC3)nc21", "note": "(centres undefined)", "Percent Effect": 135.7}
{"smiles": "CCN1CCCC(c2c(-c3ccccc3)ncn2CC(N)=O)C1", "note": "(centres undefined)", "Percent Effect": 0.7504}
{"smiles": "CN(CC(=O)NC(Cc1ccccc1)C1CCCC1)S(C)(=O)=O", "note": "(centres undefined)", "Percent Effect": 1.289}
{"smiles": "CCn1ccnc1CN1CCCN(C(=O)c2cc(Cl)c[nH]2)CC1", "Percent Effect": -1.253}
{"smiles": "CCc1csc(CNC2CCN(Cc3ccccc3)C2)n1", "note": "(centres undefined)", "Percent Effect": -41.87}
{"smiles": "CCc1c(C(=O)N2CCN(C)[C@@H]3CS(=O)(=O)C[C@@H]32)[nH]c2ccccc12", "Percent Effect": -4.01}
{"smiles": "O=C(c1ccc(Cl)c(Cl)c1)N1CCCC(n2cncn2)C1", "note": "(centres undefined)", "Percent Effect": 3.266}
{"smiles": "Cl.Cn1ncc2c1CCCC2NCc1cc(Br)cs1", "note": "(centres undefined)", "Percent Effect": 7.416}
{"smiles": "Cc1cnn(C2CN(Cc3ccc4c(c3)OCCO4)C2)c1", "Percent Effect": 4.221}
{"smiles": "Cn1cc(CNc2ncnc3c2CCN(Cc2ccsc2)CC3)cn1", "Percent Effect": 1.057}
{"smiles": "Cc1nc(Nc2nccs2)cc(C2CN(C(C)C)C2)n1", "Percent Effect": 64.11}
{"smiles": "CC(c1ccc(Cl)cc1)N1CCN(CCCS(N)(=O)=O)CC1", "note": "(centres undefined)", "Percent Effect": 8.4}
{"smiles": "CCCN(Cc1nccn1C)C(=O)c1cc(C(C)C)on1", "Percent Effect": -14.15}
{"smiles": "O=C(c1ccc2cccc(F)c2n1)N1CCN(CCn2cncn2)CC1", "Percent Effect": -17.81}
{"smiles": "CNC(=O)CN1CCN(C(=O)Nc2ccc(C)s2)CC1", "Percent Effect": -4.084}
{"smiles": "O=C(c1ccnnc1)N1C[C@H](Oc2cccnc2)[C@H]2OCCC[C@H]21", "Percent Effect": -6.406}
{"smiles": "CCC(CO)N(Cc1cccnc1)Cc1ccc(-c2ccn[nH]2)s1", "note": "(centres undefined)", "Percent Effect": 4.35}
{"smiles": "O=C(NCc1ccccn1)[C@H]1COC[C@H]2CN(c3ncccn3)C[C@H]21.O=C(O)C(F)(F)F.O=C(O)C(F)(F)F", "Percent Effect": 6.701}
{"smiles": "CCn1cc(NC(=O)NCCc2ccc3c(c2)OCO3)cn1", "Percent Effect": 124.8}
{"smiles": "Cc1cnn(C2CCCN(C(=O)CCc3c(C)noc3C)C2)c1", "note": "(centres undefined)", "Percent Effect": 114.5}
{"smiles": "O=C(c1cnc(Nc2ccccc2)nc1)N1CCS(=O)(=O)CC1", "Percent Effect": 6.856}
{"smiles": "Clc1ccc(CNc2ccc(Cl)cn2)cc1", "Percent Effect": -12.24}
{"smiles": "O=C(C1CC=CC1)N1C[C@H]2CN(Cc3ccncc3)C(=O)[C@H]2C1.O=C(O)C(F)(F)F", "Percent Effect": 103}
{"smiles": "Cc1nc2ccnn2c(C)c1CCC(=O)N1CCC(C(N)=O)CC1", "Percent Effect": 1.242}
{"smiles": "CCN1CCN(S(=O)(=O)c2c[nH]c(C(C)C)n2)c2ccccc21", "Percent Effect": -17.2}
{"smiles": "Cc1nnc2n1CCN(C(=O)CN1C(=O)C(C)Oc3ccccc31)C2", "note": "(centres undefined)", "Percent Effect": 3.234}
{"smiles": "CCC(C)Oc1cc(C(=O)Nc2nnc(C(C)C)[nH]2)ccn1", "note": "(centres undefined)", "Percent Effect": -13.47}
{"smiles": "CC1c2ncc(Cn3cccn3)n2CCN1S(C)(=O)=O.O=C(O)C(F)(F)F", "note": "(centres undefined)", "Percent Effect": 89.72}
{"smiles": "Cc1noc(C)c1CNC(=O)N1Cc2ccccc2N(C)CC1C", "note": "(centres undefined)", "Percent Effect": 7.877}
{"smiles": "CN(Cc1nc(-c2cccnc2)no1)C(=O)c1c2c(nn1C)CCCC2", "Percent Effect": -6.1}
